# PABP polyA inh = PABP-poly(A) binding inhibition; AID 2014; PABP-poly(A) RNA binding, fluorescence polarization; inhibition, % at 35 µM; actives 1% (n = 290,000);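 also: calls also rest on retests at 20 µM and on dose response follow-up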
# eIF4E 4G PPI = inhibitors of eIF4E and eIF4G interaction in translation initiation; inhibition, % at 21.7 µM; actives 0.37% (n = 220,000); TR-FRET eIF4E-eIF4GI(517-606) binding, 2 h; P63073+Q04637;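 active = inhibition above about 30%, limit read from the data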;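 also: 0% = full FRET control wells and 100% = background wells lacking eIF4GI fragment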
# eIF4H FP inh = inhibitors of RNA binding by human eIF4H. eIF4H fluorescence polarization binding assay. actives 0.94% (n = 290,000). inhibition, % at 35 µM. Q15056;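 also: calls also rest on retests at 20 µM and on dose response follow-up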
# PERK inhibitor = inhibitors of human PERK kinase | actives 0.17% (n = 220,000) | Q9NZJ5 | inhibition, % at 5.6 µM | AID 1416 | CHO PERK-DD fusion, SEAP luminescence translation reporter;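 active = inhibition above the mean inhibition of all tested compounds plus 3 SD, set separately per screening campaign, cut at about 2.9% in these data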;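 also: PERK kinase domain activated by AP20187 dimerizer at 100 nM; 0% = DMSO with dimerizer and 100% = rapamycin at 8.4 µM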
# PABP1 MLLE inh = inhibitors of microRNA-mediated deadenylation, human PABP1 MLLE binding; P11940; GST-MLLE / FITC-PAM2 fluorescence polarization; inhibition, % at 20 µM; actives 0.36% (n = 360,000); AID 588489; in the data active = inhibition above about 35%, passing the limit was not always enough;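 also: plate controls were DMSO wells with GST-MLLE for no effect and wells lacking GST-MLLE protein for full effect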
# PfM18AAP inh = PfM18AAP enzyme inhibition; recombinant PfM18AAP, H-Glu-NHMec fluorogenic cleavage; inhibition, % at 7.35 µM; actives 1.2% (n = 290,000); AID 1822;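 active = inhibition above the campaign mean inhibition over all tested compounds plus 3 SD, cut at about 28% in these data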;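 also: 0% = plate median of test compound wells and 100% = 2 mM ZnCl2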
# Starred values were filed as active, the others as inactive; ? = inconclusive; · = no result shown; + = active, no number; [ ] = another dose, or the depositor's remark. A selection: hits, their analogues and other compounds. The true share with any hit is near 2.4%. Unless noted, no rule for the calls is given here.
SMILES,PABP polyA inh,eIF4E 4G PPI,eIF4H FP inh,PERK inhibitor,PABP1 MLLE inh,PfM18AAP inh
C=C(C)C(=O)Nc1cccc(C2=NOC3(C2)C[C@@H](C(N)=O)N(C(=O)[C@H]2CCC(=O)N2)C3)c1 (stereo partly specified),39,4,103*,·,-3,·
CC(NC(=O)CSC1=NCCS1)c1ccccc1 (stereo unspecified),1,2,-12,1,46*,3
O=C(N/N=C/c1cn(Cc2cccc(F)c2)c2ccccc12)c1cc(O)cc(O)c1,89*,·,100*,·,-9,12
O=C(CSc1nn(-c2ccccc2)c(=S)s1)NC1CCS(=O)(=O)C1 (stereo unspecified),2,3,-6,1,4,9
COC(=O)c1c(NC(=O)c2ccoc2C)sc2c1CCC2,5,6,8,1,4,-3
O=C(NNC(=O)c1ccco1)c1ccc(NS(=O)(=O)c2cccs2)cc1,·,·,·,·,3,·
Cn1nc2c(c1C(=O)O)CCCC2,13*,4,102*,1,-3,-3
O=C(N/N=C/c1c(O)ccc2ccccc12)c1cccnc1,2,·,9,·,-123,31*
CN(C)c1ccc(NC(=O)CSc2nnc(-c3ccco3)c(-c3ccco3)n2)cc1,44*,·,93*,·,25,31*
CN(C)/C=C1/C=C(c2ccccc2)OC1=O,-2,3,2,1,6,2
CCc1c(C)sc(NC(=O)c2ccoc2C)c1C(N)=O,2,·,-2,·,21,40*
COc1ccc(C(=O)NC2CC2)cc1OC1CCN(Cc2ccc(F)cc2F)CC1,-1,·,2,·,-7,-4
Cn1nccc1C(=O)N/N=C/c1c(O)ccc2ccccc12,0,·,-4,·,-84,28*
N#C/C(=C/c1cn(-c2ccccc2)nc1-c1cccc(OCc2ccc(F)cc2)c1)C(=O)NCCCn1ccnc1,1,1,80,-1,-9,3
Cc1nonc1NC(=O)c1ccc(Cl)c(S(=O)(=O)N2CCCCC2)c1,21,-4,3,1,19,-1
CCN(CC)C1CC(=O)N(c2cccc(Cl)c2)C1=O (stereo unspecified),-1,·,-4,·,20,-22
CCOC(=O)C1(C)CCN1C(=O)c1ccc(OC)c(C(F)(F)F)c1 (stereo unspecified),·,·,·,·,14,·
O=C(NC(=S)Nc1ccc2oc(=O)ccc2c1)c1ccco1,-4,-8,-10,0,43*,-10
CC1C/C(=N/N=C2/NC(=O)CS2)CC(C)(C)C1 (stereo unspecified),12,11,4,1,-4,8
COc1cccc(CC(=O)N2CCN(c3ccccc3[N+](=O)[O-])CC2)c1,+,-1,52*,0,2,-7
CCn1c(SCC(=O)N/N=C/c2c[nH]c3ccccc23)nnc1-c1ccc(Cl)cc1,91,4,+,1,-8,-1
O=C(NC(Cc1ccccc1)C(=O)O)/C(=C/c1ccc(Cl)cc1)NC(=O)c1ccccc1 (stereo unspecified),77,1,+,0,2,1
N#C/C(=C\c1ccc(Sc2ccc(Cl)cc2)o1)c1nc2ccccc2[nH]1,100*,-1,58*,-1,-45,-3
CCC(=O)NNc1nc2c(C)cc(C)cc2s1,-1,2,2,0,-18,58*
NC(=O)C1=C[C@H](c2ccc(C(F)(F)F)cc2)C[C@H](OCc2ccc(CO)cc2)O1,5.6*,3,?,1,18,0
SMILES,PABP polyA inh,eIF4E 4G PPI,eIF4H FP inh,PERK inhibitor,PABP1 MLLE inh,PfM18AAP inh
CC1(C)c2cc(Cl)ccc2-n2c1cc(O)c(-c1ccccc1)c2=O,-2,70*,-5,0,-10,3
Cn1nnc(NC(=O)c2cccc([N+](=O)[O-])c2)n1,6,1,-3,1,1,0
CCCCn1c(/C=C/c2ccco2)nc2ccccc21,2.2*,8,52*,1,-21,-4
NC1=NC(=O)/C(=C/c2cccc(-c3ccc(S(N)(=O)=O)cc3)c2)S1,36*,·,90*,·,1,10
COc1ccc(C(=O)N/N=C(\C)c2ccc3c(c2)C2C=CCC2C(c2ccccc2)N3)cc1 (stereo unspecified),-1,8,-4,-1,11,5
COc1cccc(OC)c1C(=O)NC(=S)Nc1cc(-c2nc3ccccc3[nH]2)ccc1Cl,90,0,+,-1,16,-1
CCOc1ccc(-c2csc(/C(C#N)=C\c3ccc(O)c([N+](=O)[O-])c3)n2)cc1,0,6,58*,0,-25,-2
Cc1ccc(C(=O)NNC(=O)C2CCN(S(=O)(=O)c3ccc(C)cc3)CC2)cc1,-6,2,-5,-1,-20,4
Cc1ccccc1NC(=O)/C(C#N)=C\c1cccnc1,0,2,-7,0,-87,3
O=C(N/N=C/c1ccc([N+](=O)[O-])o1)c1cc2ccccc2o1,37*,1,70*,1,-11,5
CCOCCCNC(=O)C(NC(=O)c1cnccn1)c1ccc(C)cc1 (stereo unspecified),10,-9,-3,-1,-4,-6
CCCCNC(=O)N1CCN(Cc2ccc(F)cc2)CC1,1,3,-7,2,0,0
CCOC(=O)CC(=O)CSc1nc(N)c(C#N)c(-c2ccc(Cl)cc2)c1C#N,111*,-28,114*,0,-5,12
O=C(/C=C/c1ccc(Br)cc1)c1ccc(NC(=O)c2ccco2)cc1,-3,1,-32,0,-26,5
CCOC(=O)c1ccc2c(c1)[n+](CC)c(C)n2-c1ccccc1,73*,6,-9,1,-120,0
CCCCCCCCN1N=N[C@H]2[C@H]1[C@@H]1C[C@H]2N(C(=O)OC(C)(C)C)O1,·,·,·,·,0,·
COc1ccccc1C1c2[nH]c3ccccc3c2CCN1Cc1ccc(NC(C)=O)s1 (stereo unspecified),1,89*,1,-2,7,-7
COc1cc2c(cc1OC)CN(C(=O)COc1ccccc1C#N)CC2,2,·,-16,·,7,-8
CCC(=O)Nc1nc2ccccc2n1CCN1CCOCC1,-8,6,6,1,-8,-21
COc1ccc(CNC(=O)CSc2nccn(-c3ccc(F)c(F)c3)c2=O)cc1,·,·,·,·,30,·
CC(NC(=O)c1ccc(Cn2cc([N+](=O)[O-])cn2)o1)c1ccccc1 (stereo unspecified),-3,36*[fluorescence artefact?],2,0,-3,-3
COC(=O)c1cc(-c2ccccc2)sc1NC(=O)CN1C(=O)c2ccccc2C1=O,-6,1,-8,0,36*,-2
S=c1[nH]nc(C2COc3ccccc3O2)o1 (stereo unspecified),22,0,-8,3.0*,-84,8
CCCCCc1c(O)nc(SCCN(C)C)[nH]c1=O,1,1,-8,2,2,1

# Compound activity (PubChem BioAssay)
